# Results filed as inconclusive are left out. Values without a mark were called inactive. Calls come from the whole dose curve; as a rule, active = well fitted inhibition curve with a large enough effect; inconclusive = small, poorly fitted or top-dose-only effect; inactive = no such curve, though single readings can be large or run the other way.
# Experiment: Primary qHTS for small molecule stabilizers of the endoplasmic reticulum resident proteome: Secreted ER Calcium Modulated Protein (SERCaMP) assay (AID 1508630)
# Conditions: SH-SY5Y GLuc-SERCaMP (Gaussia luciferase released on ER calcium loss) secretion, thapsigargin, luminescence; series mostly up to 38.4 µM; activity change, negative = inhibition: at the top concentration
# Excerpt: Assay Provider: Brandon K. Harvey Ph.D.
# National Institute on Drug Abuse, National Institutes of Health, Baltimore, MD
# Endoplasmic reticulum (ER) dysregulation is associated with human pathologies including neurodegenerative, cardiovascular, muscular, and diabetic conditions. Maintenance of ER calcium is critical for functions of the ER and its depletion can lead to loss of ER resident proteins, in a process termed exodosis. Therapeutic compounds capable of attenuating the redistribution of ER proteins under pathological conditions may slow or stop disease progression. To identify such compounds, we performed a quantitative high-throughput screen (qHTS) using the SERCaMP assay, which monitors secretion of ER resident proteins triggered by calcium depletion.
# SERCaMP was initially developed as a reporter of ER calcium homeostasis using a Gaussia luciferase with a modified signal peptide and carboxy-terminus (GLuc-SERCaMP), modifications that confer secretion of the reporter in response to ER calcium depletion (Henderson et al., 2014). The assay was used to screen 9,501 compounds, including a collection of drugs approved by the FDA (US), EMA (EU), NHI (Japan), and HC (Canada) regulatory agencies (Huang et al., 2011). Since the SERCaMP reporter reflects the exodosis phenomenon (Trychta et al., 2018a), compounds identified in the screen have the potential to prevent exodosis by different mechanisms such as stabilizing ER calcium or augmenting ERS retrieval.
# 1. Henderson, M.J., Wires, E.S., Trychta, K.A., Richie, C.T., and Harvey, B.K. (2014). SERCaMP: a carboxy-terminal protein modification that enables monitoring of ER calcium homeostasis. Mol Biol Cell 25, 2828-2839.
# 2. Huang, R., Southall, N., Wang, Y., Yasgar, A., Shinn, P., Jadhav, A., Nguyen, D.T., and Austin, C.P. (2011). The NCGC pharmaceutical collection: a comprehensive resource of clinically approved drugs enabling repurposing and chemical genomics. Sci Transl Med 3, 80ps16.
# 3. Trychta, K.A., Back, S., Henderson, M.J., and Harvey, B.K. (2018a). KDEL Receptors Are Differentially Regulated to Maintain the ER Proteome under Calcium Deficiency. Cell Rep 25, 1829-1840 e1826.
# SEQUENCE No. (1, 2, 3, etc.); […] (e.g., Cells, Incubation, Reagent, etc.); VALUE and DESCRIPTION.
# 1; Reagent; 5 uL; 1000 SH-SY5Y cells per wells
# 3; Compound; 23 nL; Control inhibitor / compound library
# 5; Reagent; 100 nM; Thapsigargin
# 7; Reagent; 1 uL; 0.5x coelenterazine
# 8; Detection; Luminescence; ViewLux imaging system
# NOTES (numbers refer to sequence above)
# 1; SH-SY5Y human neuroblastoma cells stably expressing GLuc-SERCaMP (SH-SY5Y-GLuc-ASARTDL) cells were seeded in 1,536 well white tissue culture treated plates (Corning, Cat# 7464) in DMEM-high glucose-sodium pyruvate (ThermoFisher Scientific, Cat #10569) supplemented with 10% bovine growth serum (Hyclone), 10 U/ml penicillin (Gibco), 10 ug/ml streptomycin (Gibco), and 20 mM HEPES.
# 2; Assay plates were incubated for 5 hour at 37C in a humidified incubator containing 5% CO2.
# 3; qHTS libraries (23 nl, final concentrations of 1.53 uM, 7.67 uM, 38.3 uM) or controls (neutral control: DMSO, positive control: dantrolene) were added using a Kalypsis pin-tool Robotic System equipped with 1536 pinheads.
# 4; Cells were then incubated for 16 hours at 37C, 5% CO2.
# 5; Thapsigargin was added at 100 nM to deplete ER calcium stores.
# 6; Cells were incubated for 4 hour (37 °C, 5% CO2)
# 7; Gaussia luciferase in the medium was measured by adding 1 ul of 0.5x coelenterazine (final concentration 0.07x) prepared in Gaussia Luciferase Glow Assay Buffer (Pierce), without addition of the Cell Lysis Buffer Reagent.
# 8; Luminescence was measured using a ViewLux […] CCD imaging system (Perkin Elmer) equipped with clear filters. […] The same controls were also used for the calculation of the Z' factor, a measure of assay quality control, as previously described (Zhang et al., 1999). […]
# % is set by controls: 0 for no effect and ±100 for the full control effect.
row,SMILES,"activity change, negative = inhibition"
1,COc1cc2nc(Cl)nc(N)c2cc1OC,-19.8%
2,O=C1NC(c2ccccc2)(c2ccccc2)C(=O)N1COP(=O)(O)O,-21.9%
3,CC(=O)N(CC(O)CO)c1c(I)c(C(=O)NCCO)c(I)c(C(=O)NCC(O)CO)c1I (stereo not given),-19.6%
4,CO[C@@]1(NC(=O)CSC[C@@H](N)C(=O)O)C(=O)N2C(C(=O)O)=C(CSc3nnnn3C)CS[C@@H]21,-23.4%
5,CC(C(=O)O)c1ccc(/C=C2\CCCCC2=O)cc1 (stereo not given),-16.7%
6,COc1cc(/C=C/C(N)=O)cc(OC)c1OC,-11.5%
7,CO[C@]1(NC(=O)CSC(F)F)C(=O)N2C(C(=O)O)=C(CSc3nnnn3CCO)CO[C@H]21,-7.5%
8,N#Cc1cc(NC(=O)C(=O)O)c(Cl)c(NC(=O)C(=O)O)c1,-24.7%
9,CCCC(=O)O[C@]1(C(=O)CCl)[C@@H](C)C[C@H]2[C@@H]3CCC4=CC(=O)C=C[C@]4(C)[C@@]3(F)C(=O)C[C@@]21C,-15.1%
10,N[C@@H](Cc1cc(I)c(O)c(I)c1)C(=O)O,-12.2%
11,COc1ccc(-n2nc(CCC(=O)N(C)O)cc2-c2ccc(Cl)cc2)cc1,-25.4%
12,Cc1c(F)cc2c(=O)c(C(=O)O)cn3c2c1CCC3C (stereo not given),-12.1%
13,CCN1CCN(c2cc(-c3ccc(F)cc3)c3c(n2)CCCCCC3)CC1,18.4% [at 21.6 µM]
14,Nc1ccc(C(=O)N2CC3CC(CN(Cc4ccccc4)C3)C2)cc1,-24.3%
15,CCCCCC1Nc2cc(C(F)(F)F)c(S(N)(=O)=O)cc2S(=O)(=O)N1 (stereo not given),-29.5%
16,CC(C)(C)c1nnc(NS(=O)(=O)c2ccccc2)s1,-26.9%
17,CCCCCC[C@@H](CCC)C(=O)O,-33.2%
18,C[C@H]1NCc2cc(-c3ccc4c(=O)c(C(=O)O)cn(C5CC5)c4c3OC(F)F)ccc21,7.45% [at 21.6 µM]
19,NC(=O)NC1N=C([O][Al])NC1=O (stereo not given),-14.8%
20,OC1(c2ccc(Cl)c(C(F)(F)F)c2)CCN(CCCC(c2ccc(F)cc2)c2ccc(F)cc2)CC1,66.2%

row,SMILES,"activity change, negative = inhibition"
1,Cc1cc(OCCOCC[N+](C)(C)Cc2ccccc2)ccc1C(C)(C)CC(C)(C)C,25.9%
2,CN(CC1(C)CCCO1)S(=O)(=O)c1ccc(Cl)c(S(N)(=O)=O)c1 (stereo not given),-11%
3,COc1cc(NS(=O)(=O)c2ccc(N)cc2)nc(C)n1,-22.4%
4,NS(=O)(=O)c1cc2c(cc1Cl)CN(C1CCCCC1)C2=O,-16.1%
5,CC(=O)N(CC(=O)N(C)C)c1ccccc1,41.8%
6,Cc1nc(N)nc(N)c1-c1ccc(Cl)c(Cl)c1,12.8%
7,CN1N=C(C(N)=O)CCC1=O,-25.6%
8,C[C@@H]1CCC[C@H](C)N1CCCC(O)(c1ccccc1)c1ccccn1 (stereo not given in full),-9.61%
9,CCOC(=O)NNc1ccc(N(CC)CC(C)O)nn1 (stereo not given),-5.18%
10,O=C(Nc1ccc(Cl)cc1)Nc1ccc(Cl)c(C(F)(F)F)c1,53.2%
11,CCCC(=O)O[C@]1(C(=O)CC)CC[C@H]2[C@@H]3CCC4=CC(=O)CC[C@]4(C)[C@H]3[C@@H](O)C[C@@]21C,37.5%
12,O=C(CCOCCOCCOCCOCCC(=O)Nc1c(I)cc(I)c(C(=O)O)c1I)Nc1c(I)cc(I)c(C(=O)O)c1I,-21%
13,Cc1ccccc1C(=O)N1CC/C(=N\OS(=O)(=O)O)c2ccc(Cl)cc21,10.2%
14,CCCCCN(CCCOC)C(=O)C(CCC(=O)O)NC(=O)c1ccc(Cl)c(Cl)c1 (stereo not given),-19%
15,C=C(C)C(=O)OCC(O)CO (stereo not given),-11.8%
16,CN=C(N)NC(=O)Nc1c(C)cccc1C,0.509%
17,Nc1ncnc2c1ncn2Cc1c(F)cccc1Cl,-16.1%
18,CCCCC(O)/C=C(C)/C=C/C=C/C(=O)N1CCCC1=O (stereo not given),-9.96%
19,COc1ccc([C@@H]2Sc3ccccc3NC(=O)[C@@H]2O)cc1,55.8%
20,N[C@@H](Cn1ccc(=O)c(O)c1)C(=O)O,-20.4%

# Source: PubChem BioAssay (NCATS)
